From PubChem BioAssay
The source made the active and inactive calls. Unless noted, no rule for the calls is given here.

Tests used:
[1] = anti-His antibody binders, primary screen, artefact control for SMM control protein annotation, biochemical, small-molecule microarray, 635 nm fluorescence (AID 1128); settings: anti-His Alexa647 antibody binding, higher = more signal;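 also: score merges feature fluorescence with signal-to-noise for each printed compound spot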
[2] = tested on: Human papillomavirus type 1a E7 protein (residues 1-88); test: HPV1a E7 small-molecule binders, primary screen, biochemical, small-molecule microarray, residues 1-88, 635 nm (AID 1129); settings: small-molecule microarray binding, fluorescence 635 nm; higher = more signal
[3] = molecular target: Focal adhesion kinase 1 (Homo sapiens) (UniProt Q05397); test: small-molecule microarray binders of FAK, primary screen, biochemical, 635/667 nm fluorescence, BSA, DTT (AID 1130); settings: PTK2 binding, 635 nm fluorescence, higher = more signal;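 also: composite of spot emission at 667 nm and signal to noise over triplicate slides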
Chain of Focal adhesion kinase 1 (Homo sapiens) (Q05397 whole entry, looked up): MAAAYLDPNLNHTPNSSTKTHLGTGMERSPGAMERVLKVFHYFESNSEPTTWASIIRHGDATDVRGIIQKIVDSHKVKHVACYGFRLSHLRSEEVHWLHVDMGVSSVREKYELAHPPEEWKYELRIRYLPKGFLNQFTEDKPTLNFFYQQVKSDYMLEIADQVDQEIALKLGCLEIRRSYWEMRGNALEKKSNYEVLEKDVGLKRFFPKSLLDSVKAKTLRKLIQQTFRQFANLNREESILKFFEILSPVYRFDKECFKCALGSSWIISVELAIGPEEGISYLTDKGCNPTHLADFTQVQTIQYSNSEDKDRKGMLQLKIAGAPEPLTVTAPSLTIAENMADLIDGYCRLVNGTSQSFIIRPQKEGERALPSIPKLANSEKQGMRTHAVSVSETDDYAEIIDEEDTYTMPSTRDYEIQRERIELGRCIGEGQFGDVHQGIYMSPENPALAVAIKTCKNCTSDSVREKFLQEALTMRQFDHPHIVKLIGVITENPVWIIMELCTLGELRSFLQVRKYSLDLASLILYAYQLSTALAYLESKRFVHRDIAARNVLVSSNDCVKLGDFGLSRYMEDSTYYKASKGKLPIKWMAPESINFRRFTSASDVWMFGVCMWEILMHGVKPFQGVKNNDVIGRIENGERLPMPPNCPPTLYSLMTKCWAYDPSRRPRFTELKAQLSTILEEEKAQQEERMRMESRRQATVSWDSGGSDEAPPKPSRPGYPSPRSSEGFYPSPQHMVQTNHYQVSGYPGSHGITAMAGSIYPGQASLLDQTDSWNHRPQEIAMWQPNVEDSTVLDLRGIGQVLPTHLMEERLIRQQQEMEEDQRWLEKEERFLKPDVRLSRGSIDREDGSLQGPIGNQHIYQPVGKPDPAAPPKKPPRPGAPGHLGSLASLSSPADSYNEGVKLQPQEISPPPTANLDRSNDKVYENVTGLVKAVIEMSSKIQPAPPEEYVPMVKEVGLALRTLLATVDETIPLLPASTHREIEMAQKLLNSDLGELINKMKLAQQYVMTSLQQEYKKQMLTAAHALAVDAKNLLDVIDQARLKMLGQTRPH

[4] = tested on: Fibrinogen (Alexa647-labelled); test: fibrinogen binders on compound microarrays, profiling panel, artefact control for SMM control-protein annotation, biochemical, small-molecule microarray, 635/667 nm fluorescence (AID 1131); settings: fibrinogen-A647 binding fluorescence, higher = more signal;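 also: z-score merges 667 nm fluorescence with per-spot signal-to-noise over triplicate slides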
[5] = molecular target: Follistatin (Homo sapiens) (UniProt P19883); test: follistatin binders on small-molecule microarrays, primary screen, biochemical, small-molecule microarray, 635/667 nm fluorescence (AID 1132); settings: FST binding, 635 nm fluorescence, higher = more signal
Chain of Follistatin (Homo sapiens) (P19883 whole entry, looked up): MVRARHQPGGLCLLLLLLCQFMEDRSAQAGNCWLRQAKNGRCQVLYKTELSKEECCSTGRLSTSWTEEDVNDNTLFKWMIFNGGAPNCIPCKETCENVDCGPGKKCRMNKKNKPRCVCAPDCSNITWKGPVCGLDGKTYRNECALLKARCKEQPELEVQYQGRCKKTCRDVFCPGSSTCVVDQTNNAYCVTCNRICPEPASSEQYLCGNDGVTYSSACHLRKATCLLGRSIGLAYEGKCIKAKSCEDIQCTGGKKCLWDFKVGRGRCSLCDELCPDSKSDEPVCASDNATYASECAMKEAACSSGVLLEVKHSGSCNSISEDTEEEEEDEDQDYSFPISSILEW

[6] = molecular target: Fibroblast growth factor 2 (Homo sapiens) (UniProt P09038); test: FGF2 binders on small-molecule microarrays, primary screen, biochemical, small-molecule microarray, 635/667 nm fluorescence (AID 1133); settings: small-molecule microarray binding, FGF2, fluorescence 635/667; higher = more signal
Chain of Fibroblast growth factor 2 (Homo sapiens) (P09038 whole entry, looked up): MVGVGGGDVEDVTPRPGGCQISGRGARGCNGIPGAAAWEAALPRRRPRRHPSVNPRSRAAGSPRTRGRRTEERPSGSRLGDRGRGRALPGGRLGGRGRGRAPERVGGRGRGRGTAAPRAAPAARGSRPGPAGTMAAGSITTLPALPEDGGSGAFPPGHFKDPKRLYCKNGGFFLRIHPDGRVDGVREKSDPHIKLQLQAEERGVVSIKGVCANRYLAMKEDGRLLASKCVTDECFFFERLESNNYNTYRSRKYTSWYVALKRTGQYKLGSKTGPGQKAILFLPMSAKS

[7] = mitochondrial membrane potential change in A549 cells, profiling panel, cell-based, JC-1 fluorescence, basal, 24 h, 100 nL (AID 1138); settings: higher = more signal;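 also: A549 lung adenocarcinoma cells under basal conditions with no added stimulus; test concentration not given here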
Lefty1 = Lefty1 binders on small-molecule microarrays, primary screen, biochemical, small-molecule microarray, 635/667 nm fluorescence (AID 1139); settings: small-molecule microarray binding, fluorescence 635/667; higher = more signal
[8] = tested on: wheat germ agglutinin (Triticum aestivum), Alexa647-labelled; test: wheat germ agglutinin binders on compound microarrays, profiling panel, artefact control for SMM control-protein annotation, biochemical, small-molecule microarray, 635/667 nm fluorescence (AID 1140); settings: WGA-A647 binding, 635 nm fluorescence, higher = more signal;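 also: score merges 667 nm feature emission with signal to noise over triplicate slides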
[9] = molecular target: Luciferin 4-monooxygenase (Photinus pyralis) (UniProt P08659); test: firefly luciferase enzyme inhibitors, primary screen, biochemical, luminescence, purified enzyme, 2006 set (AID 1141); settings: SteadyGlo luminescence, 30 min, higher = more signal, called active from +8 up or from −8 down;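 also: cell-free assay with purified firefly luciferase at 100 ng per well in PBS; test concentration not given here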
Chain of Luciferin 4-monooxygenase (Photinus pyralis) (P08659 whole entry, looked up): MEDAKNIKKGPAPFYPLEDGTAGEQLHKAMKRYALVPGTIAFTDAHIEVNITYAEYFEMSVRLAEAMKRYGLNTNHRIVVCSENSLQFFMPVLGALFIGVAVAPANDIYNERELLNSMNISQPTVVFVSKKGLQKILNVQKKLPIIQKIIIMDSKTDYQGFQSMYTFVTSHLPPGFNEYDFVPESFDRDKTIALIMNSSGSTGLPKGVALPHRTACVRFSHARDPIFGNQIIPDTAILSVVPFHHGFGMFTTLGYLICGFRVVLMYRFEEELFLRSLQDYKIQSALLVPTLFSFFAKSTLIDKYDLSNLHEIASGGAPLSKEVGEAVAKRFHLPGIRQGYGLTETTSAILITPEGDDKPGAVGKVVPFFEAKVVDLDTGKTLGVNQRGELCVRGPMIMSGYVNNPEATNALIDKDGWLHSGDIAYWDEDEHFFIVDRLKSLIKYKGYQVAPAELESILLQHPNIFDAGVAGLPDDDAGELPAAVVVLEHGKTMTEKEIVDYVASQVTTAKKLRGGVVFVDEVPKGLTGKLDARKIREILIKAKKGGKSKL

[10] = tested on: Wnt5a (protein binding on small-molecule microarray); test: Wnt5a binders on small-molecule microarray, primary screen, biophysical, 635/667 nm fluorescence (AID 1142); settings: 635 nm fluorescence, higher = more signal;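 also: fluorescence read at 667 nm with signal to noise per printed feature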
[11] = cell viability in Huh7 cells, primary screen, cytotoxicity control for HCV replication inhibitor project, CellTiter-Glo luminescence, basal, 48 h (AID 1143); settings: Huh7 HCV replicon, higher = more signal, called active from +8 up or from −8 down;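 also: Huh7 hepatoma cells carrying a hepatitis C replication reporter with no stimulus; test concentration not given here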
[12] = P. aeruginosa biofilm formation inhibitors, primary screen, PAO1 strain, BacTiter-Glo luminescence, LB-PBS (AID 1144); settings: 12 h, higher = more signal
[13] = CREB reporter modulators without forskolin, primary screen, cell-based, PC12, CRE-LacZ reporter, unstimulated (AID 1145); settings: no forskolin, luminescence, 4.5 h, higher = more signal, called active from +8 up or from −8 down
[14] = CREB reporter modulators under forskolin, primary screen, cell-based, PC12, CRE-LacZ reporter, forskolin-stimulated (AID 1146); settings: luminescence, 4.5 h, higher = more signal, called active from +8 up or from −8 down;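 also: PC12 cells with 6xCRE LacZ reporter stimulated by forskolin 10 µM; beta-galactosidase reporter signal reflecting CREB driven transcription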
[15] = molecular target: Streptavidin (Streptomyces avidinii) (UniProt P22629); test: streptavidin binders on small-molecule microarray, primary screen, artefact control for SMM compound annotation, biophysical, 635/667 nm fluorescence (AID 1147); settings: streptavidin binding, higher = more signal;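 also: signal reflects streptavidin binding to arrayed compounds as a control protein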
Chain of Streptavidin (Streptomyces avidinii) (P22629 whole entry, looked up): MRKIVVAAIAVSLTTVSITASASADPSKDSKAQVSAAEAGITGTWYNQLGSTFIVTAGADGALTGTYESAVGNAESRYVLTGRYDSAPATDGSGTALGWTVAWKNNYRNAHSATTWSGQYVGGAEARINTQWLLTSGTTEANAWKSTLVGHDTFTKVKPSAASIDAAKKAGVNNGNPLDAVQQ

[16] = small-molecule binders of probe aInhba, primary screen, biochemical, small-molecule microarray, 635/667 nm fluorescence (AID 1148); settings: higher = more signal;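 also: score merges 667nm spot fluorescence with signal-to-noise for antibody binding to printed compounds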
Torsin-1A (Homo sapiens) [17] = molecular target: Torsin-1A (Homo sapiens) (UniProt O14656); test: torsin A binders from cell lysate, primary screen, small-molecule microarray, wild-type, 635/667 nm (AID 1149); settings: COS7 hTOR1A-WT lysate, 635 nm fluorescence, higher = more signal
Chain of Torsin-1A (Homo sapiens) (O14656 whole entry, looked up): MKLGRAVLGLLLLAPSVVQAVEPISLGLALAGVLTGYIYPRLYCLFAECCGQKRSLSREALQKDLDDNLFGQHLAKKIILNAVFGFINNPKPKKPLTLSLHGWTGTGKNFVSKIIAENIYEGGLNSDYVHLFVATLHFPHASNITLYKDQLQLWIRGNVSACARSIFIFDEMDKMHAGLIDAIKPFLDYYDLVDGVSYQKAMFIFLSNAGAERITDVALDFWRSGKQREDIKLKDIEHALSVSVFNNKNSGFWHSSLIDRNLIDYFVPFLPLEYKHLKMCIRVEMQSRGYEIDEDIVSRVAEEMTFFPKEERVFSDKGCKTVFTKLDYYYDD

Torsin-1A (Homo sapiens) [18] = molecular target: Torsin-1A (Homo sapiens) (UniProt O14656); test: small-molecule binders of mutant TOR1A in lysate, primary screen, cell lysate, small-molecule microarray, COS7 lysate, 635/667 nm fluorescence (AID 1150); settings: COS7 hTOR1A mutant lysate, 635 nm fluorescence, higher = more signal;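 also: score pools 667 nm emission and signal to noise measuring lysate protein binding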
[19] = tested on: Sonic hedgehog protein (Shh); test: small-molecule binders of Shh protein, primary screen, biochemical, small-molecule microarray, 635/667 nm fluorescence (AID 1151); settings: small-molecule microarray binding, 635 nm fluorescence; higher = more signal;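 also: Shh protein binding to compounds spotted on small-molecule microarray slides; score combines spot fluorescence intensity with signal-to-noise across triplicate slides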

SMILES	composite z-score [1]	composite z-score [2]	composite z-score [3]	composite z-score [4]	composite z-score [5]	composite z-score [6]	z-score [7]	composite z-score (Lefty1)	composite z-score [8]	z-score [9]	composite z-score [10]	z-score [11]	z-score [12]	z-score [13]	z-score [14]	composite z-score [15]	composite z-score [16]	composite z-score (Torsin-1A (Homo sapiens) [17])	composite z-score (Torsin-1A (Homo sapiens) [18])	composite z-score [19]
CCOc1cc(C(O)C2C=CC3C(=O)N(C)C(=O)C3N2N2CCCCC2)ccc1O (stereo not given)	1	-0.158	0.125	0.498	0.746	0.1	-0.634	0.192	0.335	-0.906 (inactive)	0.194	0.862 (inactive)	-0.401 (inactive)	0.433 (inactive)	-0.499 (inactive)	0.3	-0.137	0.28	0.221	0.0937
CN(C)CCCNC(=O)[C@@]1(c2ccc([N+](=O)[O-])cc2)CC(=O)N(CC23CC4CC(CC(C4)C2)C3)[C@@H]1c1ccc(CO)cc1	1.03	1.19	0.703	0.807	1.28	0.844	0.742	0.99	0.955	0.292 (inactive)	0.461	-5.82 (inactive)	-0.262 (inactive)	-0.295 (inactive)	-0.741 (inactive)	2.03	0.641	-0.183	0.0626	0.989
O=C1NCC(=O)N2[C@@H]1C[C@@H](C(=O)O)[C@H]2c1ccc(O)cc1	3.15	1.19	0.278	0.8	1.38	1.9	0.563	1.56	0.255	-0.504 (inactive)	0.27	-0.286 (inactive)	-0.611 (inactive)	0.0084 (inactive)	0.622 (inactive)	0.237	0.0104	1.13	2.29	2.01
CC(C)N1CC=CC23O[C@@H]4C=CCCOC(=O)C4[C@H]2C(=O)N(CCO)[C@@H]3C1=O (stereo not given in full)	-0.517	-1	-0.482	-0.288	-0.194	-0.205	-0.467	0.0404	0.459	0.697 (inactive)	-0.496	-0.102 (inactive)	-2.21 (inactive)	-1.99 (inactive)	-0.665 (inactive)	-0.516	-0.213	0.862	0.875	-0.0837
